S1P3 antag: S1P3 receptor antagonists, primary screen, cell-based; Sphingosine 1-phosphate receptor 3 (Homo sapiens), Q99500; CHO S1P3 NFAT-BLA reporter, FRET fluorescence, antagonist mode; inhibition, % at 4.98 µM; actives 0.27% (n = 170,000); AID 485, 2006;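 active means inhibition above the plate cutoff, the mean inhibition of test wells on that plate plus 3 SD, cut at about 28% in these data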;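 further: cells challenged with S1P at its EC80 of 0.8 µM; blue over green emission ratio from cleaved BLA substrate after 4 h stimulation; 0% = S1P-stimulated wells and 100% = unstimulated DMSO-only wells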
Calpain2 inh: inhibitors of pig calpain II, primary screen, biochemical, fluorogenic peptide substrate, 1536-well. inhibition, % at 16 µM. purified calpain II, 30 min. actives 0.37% (n = 220,000). AID 1236, 2008;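 active means inhibition above about 50%, limit read from the data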
S1P4 antagonist: S1P4 receptor antagonists, primary screen, cell-based; Sphingosine 1-phosphate receptor 4 (Homo sapiens), O95977; S1P4-expressing cells, antagonist mode, reporter read-out; inhibition, % at 4.98 µM; actives 0.26% (n = 220,000); AID 1510, 2009; in the data active means inhibition above about 29%;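 further: 0% = wells stimulated with agonist and 100% = vehicle wells without agonist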
Target sequence (O95977 whole entry, looked up): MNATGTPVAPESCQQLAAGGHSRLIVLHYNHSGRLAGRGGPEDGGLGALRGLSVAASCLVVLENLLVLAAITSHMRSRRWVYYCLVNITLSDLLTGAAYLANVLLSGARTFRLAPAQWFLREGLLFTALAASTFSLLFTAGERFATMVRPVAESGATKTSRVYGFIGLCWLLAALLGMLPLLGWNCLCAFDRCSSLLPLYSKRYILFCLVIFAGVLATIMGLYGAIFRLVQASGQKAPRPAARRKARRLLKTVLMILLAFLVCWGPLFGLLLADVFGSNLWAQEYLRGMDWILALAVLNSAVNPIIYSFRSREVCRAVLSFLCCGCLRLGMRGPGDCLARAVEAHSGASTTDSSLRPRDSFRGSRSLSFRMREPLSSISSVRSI
PERK inh: block of dimerizer-induced PERK translation repression, primary screen, PERK inhibitor project, CHO PERK-DD cells, SEAP luminescence, HTS | Eukaryotic translation initiation factor 2-alpha kinase 3 (Homo sapiens), Q9NZJ5 | inhibition, % at 5.6 µM | actives 0.17% (n = 220,000) | CHO PERK-DD fusion, SEAP luminescence translation reporter | AID 1416, 2008;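 active means inhibition above the mean inhibition of all tested compounds plus 3 SD, set separately per screening campaign, cut at about 2.9% in these data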;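 further: PERK kinase domain activated by AP20187 dimerizer at 100 nM; 0% = DMSO with dimerizer and 100% = rapamycin at 8.4 µM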
S1P4 ag: S1P4 receptor agonists, primary screen, cell-based; activation, % at 4.98 µM; Sphingosine 1-phosphate receptor 4 (Homo sapiens), O95977; S1P4-expressing cell line, agonist reporter assay; actives 0.35% (n = 220,000); AID 1509, 2009; in the data active means activation above about 11%;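 further: 0% = DMSO vehicle and 100% = reference agonist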
* hit, by the source's call; i = inactive; nt = no result shown. Shown are actives, neighbours in structure and some others; about 1.3% of the full set was active somewhere.

SMILES | S1P3 antag | Calpain2 inh | S1P4 antagonist | PERK inh | S1P4 ag
CN(Cc1cccc(-n2cccn2)c1)C(=O)CCc1nnc(C2CCCCC2)o1 | -2 | -5 | 7 | -1 | 0
COc1ccc(-c2cc(C(=O)Nc3ccccc3O)c3ccccc3n2)cc1OC | -4 | -141 | -17 | 0 | -1
O=C(O)c1cc(NN=Nc2ccc(Br)cc2)cc([N+](=O)[O-])c1 | 1 | 60* | 3 | 0 | 2
CC(=O)c1ccc(-c2ccc(C(=O)N3CCN(c4ccc(F)cc4)CC3)o2)cc1 | -9 | 68* | -4 | 0 | 0
Cc1cc(NC(=O)CSc2nc3sc4c(c3c(=O)n2C)CCCC4)no1 | 0 | 52* | -17 | 1 | 0
Cc1cc(C)nc(SCc2ccc(C(=O)O)o2)n1 | 8 | -19 | -7 | 3.1* | 0
O=[N+]([O-])c1cc(C(F)(F)F)ccc1NCCc1c[nH]c2ccccc12 | 5 | 50* | 12 | 2 | 0
COc1ccc(-c2nc(NC(=O)CCNC(=O)c3ccco3)sc2C)cc1 | 2 | 52* | -12 | 0 | 1
O=C(/C=C/c1cccs1)N1CCN(c2ccc(F)cc2)CC1 | -4 | 5 | -1 | 1 | 2
COc1ccc(CCN(C)C(=O)C2CCN(Cc3cccc(OC)c3OC)CC2)cc1OC | -5 | -22 | -11 | 0 | 1
COc1ccc(-n2ncc(S(=O)(=O)c3ccccc3)c2-c2ccc(Cl)cc2)cc1 | nt | 52* | -5 | 0 | 2
CCCCN(CC)CCNC(=O)CNC(=O)Cn1ccc2ccccc2c1=O | -4 | 52* | 4 | 0 | 1
COC(=O)[C@@H](N)CS | -6 | 7 | -14 | 3.0* | 0
Clc1ccc(-c2nnnn2-c2ccc(Cl)c(Cl)c2)cc1Cl | nt | 55* | -20 | 0 | 1
O=c1c2ccccc2nc(SCc2cn3ccsc3n2)n1-c1ccccc1F | 40 | 52* | 0 | -1 | 0
O=Cc1ccc(-c2cc(Cl)ccc2Cl)[nH]1 | 4 | 42 | -18 | 3.3* | -1
CC1=CC(C)[C@H](/C=N/n2c(=O)[nH]c3c([nH]c4ccc(C)cc43)c2=O)C(C)C1 (stereo partly drawn) | 0 | -12 | 5 | 1 | -3
N/C(=N/OC(=O)c1ccc(Cl)cc1)c1ncc([N+](=O)[O-])s1 | -8 | 1 | 13 | 0 | 0
O=C(O)CSCCc1ccccn1 | 56* | -4 | -14 | 1 | 1
NC(=O)c1cc2ccccc2oc1=NCc1ccccc1 | nt | 25 | 2 | 1 | -1
CC(C)C(=O)N1CCN(c2ccc(NC(=O)c3ccc(Br)o3)cc2)CC1 | -18 | 20 | -2 | 0 | 0
COc1ccc(/C(C)=N/NS(=O)(=O)c2cc(C)ccc2C)c(OC)c1 | 1 | -12 | 1 | 1 | 2
CCOc1ccccc1NC(=O)C(=O)N/N=C/c1cc(Br)ccc1O | -5 | -45 | -1 | 0 | 1
Cc1ccccc1Nc1scc(-c2ccc(Cl)cc2)[n+]1-c1ccccc1C | 2 | 50* | -15 | 0 | 1
Cc1cc(C)c(NC(=O)CN2CCN(C)CC2)c(C)c1 | 79* | -6 | nt | nt | nt
SMILES | S1P3 antag | Calpain2 inh | S1P4 antagonist | PERK inh | S1P4 ag
CC1(C)Cc2nc3nc(SCC(=O)Nc4ccccc4)nc(N)c3cc2CO1 | 14 | -45 | -10 | 1 | -2
Cc1ccc(-c2ccc(/C=N/NC(=O)c3ccccc3O)o2)cc1 | -13 | 0 | 3 | 3.1* | -1
CCc1cc2c(=O)n(Cc3ccccc3)c(SC3CCOC3=O)nc2s1 (stereo not drawn) | -19 | 54* | 0 | -1 | -2
O=C(O)Cn1nc(-c2ccccc2)oc1=O | nt | -16 | -11 | 3.0* | 2
Cc1ccc(C2(c3ccc(C)cc3)CC2C(=O)NCc2cccnc2)cc1 (stereo not drawn) | -21 | 21 | -3 | 0 | -1
Cc1ccc(S(=O)(=O)/N=c2\sccn2C)cc1 | nt | -20 | -13 | 1 | 0
Clc1ccc(Nc2ccccc2)nn1 | 6 | -1 | -14 | 2 | 0
CC1=CC(=C(C#N)c2nc3ccccc3s2)C=C(C)N1Cc1ccco1 | 56* | 5 | -10 | 0 | 2
O=c1[nH][nH]c(-c2ccccc2)c1C=Nc1cccc(Cl)c1 | nt | -13 | -16 | 2.9* | 0
Cc1cccn2c(=O)c3cc(C(=O)NCc4cccnc4)c(=N)n(C(C)C)c3nc12 | nt | i | -24 | -1 | 8
CC(C)(C)NC(=O)NC(=O)CN1CCc2ccccc21 | -9 | 23 | -2 | 0 | -1
Cc1ccc(S(=O)(=O)N(C)c2ccc(C)c([N+](=O)[O-])c2)cc1 | -17 | 50* | 5 | 0 | -2
CC(C)C(OC(=O)CN1C(=O)COc2ccccc21)C(=O)NC1CCCC1 (stereo not drawn) | 18 | -10 | -12 | -1 | 1
Cc1ccc(Cn2c(SC3CCOC3=O)nc3ccccc3c2=O)cc1 (stereo not drawn) | -8 | -1 | -2 | 1 | 0
Oc1ccccc1C1Nc2cccc3cccc(c23)N1 | 17 | -272 | -30 | 1 | 2
CCN(CC)c1ccc(/C=N/NC(=O)c2cc(C)nc3ccccc23)cc1 | 14 | 7 | -5 | 0 | 3
CCCCNC(=S)N/N=C/c1ccccc1F | -12 | 72* | -4 | 1 | -1
Cc1cc([N+](=O)[O-])nn1CCCC(=O)Nc1cc(Oc2ccccc2)cc([N+](=O)[O-])c1 | 0 | 56* | -20 | 1 | 0
CCOC(=O)c1sc(S(C)=O)c2c1CCc1conc1-2 (stereo not drawn) | 3 | 0 | -7 | 0 | 2
O=[N+]([O-])/C(C(Cl)=C(Cl)Cl)=C(/Sc1ccccc1)N1CCCCC1 | 9 | 3 | 3 | 0 | 0
COc1ccc(NC(=O)CSc2nc(N)c3cc4c(nc3n2)CC(C)(C)OC4)cc1 | 5 | 9 | -15 | 3.2* | 0
Cc1ccc(C(=O)NCCCNc2ccccc2[N+](=O)[O-])cc1 | -20 | 51* | 11 | 0 | 0
Cc1cc(C)nc(/N=C(\N)N(Cc2ccccc2)Cc2ccccc2)n1 | -19 | 45 | 2 | 1 | 0
O=C(CN1CCN(CC(=O)Nc2ccccc2Cl)CC1)Nc1ccc2c(c1)OCCO2 | -44 | -38 | -17 | -1 | 1
CN(C)c1ccnc(Oc2ccc(C(C)(C)C)cc2)c1C#N | nt | 59* | -7 | 0 | -1
CCOc1ccc(Cl)cc1S(=O)(=O)N1CCN(c2ccc(F)cc2)CC1 | -12 | 59* | -7 | 0 | -1
CC(C)Cn1c(N)c(C(=O)COC(=O)c2cnc(Cl)c(Cl)c2)c(=O)n(C)c1=O | -3 | 63* | 7 | 1 | 2
O=C(c1cc2cc([N+](=O)[O-])ccc2s1)N1CCOCC1 | 4 | 11 | -25 | 1 | 1
